PubChem BioAssay
Several values for one entry are separate records, joined by “and”; a condition that tells them apart may be missing. Equal values may be shown once.

tested on: Sam68 (KHDRBS1); assay: compounds binding KHDRBS1 protein – biochemical, small-molecule microarray, 635 nm fluorescence, primary screen (AID 1125); conditions: higher = more signal;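 note: score merges 667 nm channel intensity with signal to noise over triplicate slides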

Row | SMILES | composite z-score
1 | C=C[C@@H](C)[C@H](O)c1ccc(O)c2ccccc12 | -0.309 and -1.66
2 | CCOC(=O)C[C@H]1[C@H](OC(=O)c2ccccc2-c2ccccc2)[C@@H](NC(=O)Cc2ccc(OC)cc2)c2cc(OCCCO)ccc2N1C(=O)c1ccc2ccccc2n1 | -0.636 and 0.641
3 | COCn1c2ccccc2c2nnc(C(C)=O)nc21 | 0.132 and 0.584
4 | C[C@@H](ON=C1[C@H]2CCn3c(=O)n(-c4ccccc4)c(=O)n3[C@H]2[C@H](O)[C@@H]2O[C@H]12)c1cn([C@H](CO)Cc2ccccc2)nn1 | 0.209
5 | COC(=O)C1=C(C)N(Cc2ccccc2)[C@]23O[C@](C(=O)OC)(C(=O)N2[C@@H]1c1ccccc1)[C@H]1C(=O)N(C)C(=O)[C@H]13 | 1.19 and 0.0927
6 | C[C@@H]1CC[C@H]2C(=O)N3[C@@H](CC[C@@H](C)[C@@H]3c3ccc(-c4ccco4)cc3)C(=O)N2[C@H]1c1ccc(-c2ccco2)cc1 | 1.3 and 1.1
7 | CCOC(=O)NN=C1C[C@@H](O)[C@@H](O)[C@@H]2[C@@H]3C(=O)N(Cc4ccc5c(c4)OCO5)C(=O)[C@@H]3CC[C@@H]12 | 0.789
8 | C=CCN(C(=O)C(c1cccs1)N(C(=O)/C=C\C(=O)O)c1ccc(CCO)cc1)c1ccc(OC)cc1 (configuration not stated) | -1.79 and -2.22
9 | CC(CO)N1C(=O)[C@@H]2C3C(=O)OCCC=C[C@H]3OC23C=CCN(c2ccc(Cl)cc2)C(=O)[C@@H]13 (some centres not stated) | -0.805 and 0.2
10 | C#CCN1C(/C=C/c2ccccc2)C(=O)OC[C@H]1c1ccccc1 (some centres not stated) | 0.224 and 0.889
11 | C[C@@H]1CN2[C@@H](CC[C@@H](C)[C@@H]2c2ccc(Br)cc2)C(=O)O1 | -1.57 and 0.0639
12 | C=CCN(C(=O)C(c1cccs1)N(CCOCCO)C(=O)/C=C\C(=O)O)c1ccc(OC)cc1 (configuration not stated) | -1.75 and -1.35
